In the supplement of paper PMC13380429:

Tested on: Vero E6 infected with SARS-CoV-2
Assay: inhibition of SARS-CoV-2 cytopathic effect; higher = more antiviral protection, active = above 15
Conditions: 48 h

Measured: inhibition of SARS-CoV-2 cytopathic effect

O=C1NC(=O)C(c2ccccc2)(c2ccccc2)N1 [phenytoin]
inactive: 1 nM -2.48% | 8.33 nM 0.49% | 100 nM -0.76% | 833.33 nM -0.84% | 10000 nM 0.37%

C[C@H](CCC(=O)O)[C@H]1CC[C@H]2[C@@H]3C(=O)C[C@@H]4CC(=O)CC[C@]4(C)[C@H]3CC(=O)[C@]12C [dehydrocholate-acid]
inactive: 1 nM -5.5% | 8.33 nM -4.18% | 100 nM -2.25% | 833.33 nM -2.84% | 10000 nM -7.01%

CC(C)(C)NC(=O)[C@@H]1C[C@@H]2CCCC[C@@H]2CN1C[C@@H](O)[C@H](Cc1ccccc1)NC(=O)[C@H](CC(N)=O)NC(=O)c1ccc2ccccc2n1 [saquinavir]
inactive: 1 nM -9.33% | 8.33 nM -7.46% | 100 nM -1.46% | 833.33 nM -6.25% | 10000 nM -22%

CC(=O)Oc1ccccc1C(=O)O [aspirin]
inactive: 1 nM -5.74% | 8.33 nM -5.82% | 100 nM -7.3% | 833.33 nM -5.09% | 10000 nM -12.8%

C[C@@H](O[C@H]1OCCN(Cc2nn(P(=O)(O)O)c(=O)[nH]2)[C@H]1c1ccc(F)cc1)c1cc(C(F)(F)F)cc(C(F)(F)F)c1 [fosaprepitant-dimeglumine]
inactive: 1 nM -0.45% | 8.33 nM 3.23% | 100 nM 1% | 833.33 nM -0.01% | 10000 nM -0.52%

CC(C)(C)C(=O)Oc1ccc(S(=O)(=O)Nc2ccccc2C(=O)NCC(=O)O)cc1 [sivelestat]
inactive: 1 nM 1.78% | 8.33 nM -0.24% | 100 nM 0.61% | 833.33 nM 1.84% | 10000 nM -1.94%
